Results on 28 compounds are retold here after PubChem BioAssay (NCI).

About 83,000 compounds went through this panel and 20% of them were active in at least one assay; those are over-represented in the sample as a whole.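 Note: values are percent growth. 100 is the growth of untreated cells, values between 100 and 0 indicate rising inhibition; between -100 and 0 indicates cell death.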 Active and inactive are the calls of the source. The calls were made as follows: active = growth percent below 10; inactive = the rest.

For this assay, the system named is OVCAR-8 ovarian. Put plainly: NCI-60 one-dose screen, 48 h (100 = growth as untreated, 0 = no growth, -100 = all killed). Particulars: 10 µM unless noted.
Turning to `Cn1c(=O)c2c(nc(NC3=NS(=O)(=O)c4ccccc43)n2Cc2ccccc2)n(C)c1=O`, the growth was 99.5% (inactive).

With `COc1ccc(C/C(C)=C(/c2ccc(OCCN3CCCCCC3)cc2)c2ccc(OC(=O)NCc3ccccc3)cc2)cc1`, the growth is 92.4% (inactive).

`Cn1cc(-c2csc(-c3cn(C(=O)OC(C)(C)C)c4ccccc34)n2)c2ccnc(Cl)c21`: the growth is 48.2% (inactive).

Take `CCN(C(=O)N1CCN(c2cc3c(cc2F)c(=O)c(C(=O)O)cn3C2CC2)CC1)c1nc(-c2ccc(C)cc2)cs1`: the growth was 11.5% (inactive).

For the compound `COC(=O)c1nc(-c2ccccc2)oc1S(=O)(=O)N1CCC(C(N)=O)CC1`, the growth was 83.7% (inactive).

Take `CCCCSCC(=O)c1ccccc1`: the growth is 94.2% (inactive).

As to `Cc1ccc(Nc2nc(-c3ccc(F)cc3)c(C#N)c(=O)n2C)cc1`, the growth was 67.3% (inactive).

As to `COc1cccc(OC)c1Oc1c(-c2nc3ccccc3s2)c(C)nn1-c1ccccc1`, the growth was 72.2% (inactive).

Take `Cc1ccccc1CNc1c2ccccc2nc2ccccc12`: the growth is 21% (inactive).

`COc1ccc2nc3ccccc3c(NCc3ccc(F)cc3)c2c1`: the growth was 19.4% (inactive).

For `O=C1NC(=O)c2c1c1c3ccccc3[nH]c1c1oc3cc(Br)ccc3c21`, the growth is 81.8% (inactive).

For the compound `COc1ccc(-c2nnc(SCC(=O)Nc3ccc(/C(C)=N\O)cc3)n2-c2ccccc2)cc1OC`, the growth is 42.7% (inactive).

Regarding `CC1=CCC[C@@H]2C1(C)CC[C@H](C)[C@@]2(C)CC1=CC(=O)C(SC(C)(C)C)=CC1=O` (stereo partly drawn), the growth was 91.8% (inactive).

`CCn1cc(CNc2ccc(C(=O)Nc3cc4cc(OC)c(OC)cc4c(C)n3)cc2)c(C)n1`: the growth is 1.1% (active).

Turning to `CCCCN1C(=O)/C(=c2\sc3n(c2=O)NC2C(N=3)N(CC)C(=O)N2CC)c2ccccc21` (stereo not drawn), the growth is 36.2% (inactive).

Regarding `NC(=O)c1c(NC(=O)c2ccc(Cl)cc2)sc2c1CCC(=O)C2`, the growth is 61.3% (inactive).

Turning to `CC1(C)CC[C@]2(C(=O)O)CC[C@]3(C)C(=CC[C@@H]4[C@@]5(C)C[C@@H](Cc6cn([C@@H]7O[C@H](CO)[C@@H](O)[C@H](O)[C@H]7O)nn6)[C@H](O)C(C)(C)[C@@H]5CC[C@]43C)[C@@H]2C1`, the growth was 98.7% (inactive).

Take `CCNCc1ccc(O)c2ncccc12`: the growth is 23% (inactive).

As for `CC(C)c1ccc(C(=O)Nc2sc3cc(O)ccc3c2C#N)cc1`, the growth was 51.2% (inactive).

`CCOC(=O)c1c(NC(=O)CSc2n[nH]c3nc4ccccc4n23)sc(CC)c1C`: the growth is 99.2% (inactive).

In the case of `COc1cccc(/C=C/C(=O)c2cc3c(N)c(C(=O)Nc4cccc(Cl)c4C)sc3nc2C)c1`, the growth is -33.4% (active).

In the case of `Cc1nn(-c2ccccc2)c(N2CCCCC2)c1/C=N/NC(=O)Cn1c(=O)sc2ccccc21`, the growth is 81.1% (inactive).

For `COC(=O)Cc1nc(C#N)c(N(C)C)o1`, the growth is 101% (inactive).

Take `N=C(N)c1ccc(-c2ccc(-c3ccc(Cl)cc3Cl)s2)cc1F`: the growth was -35.3% (active).

For the compound `C/C(C=O)=C\c1ccc2c(c1)OCO2`, the growth is 106% (inactive).

Regarding `Cc1ccc(/C=C(\C#N)C(=O)Nc2ncc(Cc3cc(Cl)ccc3Cl)s2)o1`, the growth was 49.8% (inactive).

As to `C[C@@H]1CC[C@@]2(OC1)O[C@H]1C[C@H]3[C@@H]4CC=C5C[C@@H](O[C@@H]6O[C@H](CO)[C@@H](O[C@@H]7O[C@@H](CO)[C@H](O)[C@H]7O)[C@H](O)[C@H]6O[C@@H]6O[C@@H](C)[C@H](O)[C@@H](O)[C@H]6O)CC[C@]5(C)[C@H]4CC[C@]3(C)[C@H]1[C@@H]2C`, the growth was -91.2% (active).

For the compound `CCOC(=O)c1cn2ncnc(Oc3ccc(NC(=O)NC4CC4)c(F)c3)c2c1C`, the growth was 99.7% (inactive).
